Source: the supplement of paper PMC6089552
In all, about 3,200 compounds went through this assay and about 300 (9.4%) showed activity. The sample as a whole holds a higher share of actives than the screen did.

Test system: A673/TR/shEF
Experiment: cell viability (LOESS-normalised, relative to median of negative controls) (log2 ratio); higher = more viable cells (less compound effect), active = hit call of the paper (over 3 MAD below the median)
Details: treatment time: 72 h
In short: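 Doxycycline, present or absent from 24 h before compounds, was used to induce EWS-FLI1 shRNA knockdown in A673/TR/shEF Ewing sarcoma cells at 1,500 per well in 384-well plates. Cells then received library compounds at two or more concentrations, or DMSO controls, for three days. Viability was measured by CellTiter-Glo luminescence on an Envision reader, and per-plate LOESS correction, division by the negative-control median and log2 transformation followed.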

[1] = 0.25 µM, library screen: screen1, EWS-FLI1 expression: high (no doxycycline)
[2] = 0.25 µM, library screen: screen1, EWS-FLI1 expression: low (doxycycline-induced shRNA knockdown)
[3] = 2.5 µM, library screen: screen1, EWS-FLI1 expression: high (no doxycycline)
[4] = 2.5 µM, library screen: screen1, EWS-FLI1 expression: low (doxycycline-induced shRNA knockdown)
[5] = 0.103 µM, library screen: screen3, EWS-FLI1 expression: high (no doxycycline)
[6] = 0.103 µM, library screen: screen3, EWS-FLI1 expression: low (doxycycline-induced shRNA knockdown)
[7] = 0.308 µM, library screen: screen3, EWS-FLI1 expression: high (no doxycycline)
[8] = 0.308 µM, library screen: screen3, EWS-FLI1 expression: low (doxycycline-induced shRNA knockdown)
[9] = 0.926 µM, library screen: screen3, EWS-FLI1 expression: high (no doxycycline)
[10] = 0.926 µM, library screen: screen3, EWS-FLI1 expression: low (doxycycline-induced shRNA knockdown)
[11] = 2.8 µM, library screen: screen3, EWS-FLI1 expression: high (no doxycycline)
[12] = 2.8 µM, library screen: screen3, EWS-FLI1 expression: low (doxycycline-induced shRNA knockdown)
[13] = 8.3 µM, library screen: screen3, EWS-FLI1 expression: high (no doxycycline)
[14] = 8.3 µM, library screen: screen3, EWS-FLI1 expression: low (doxycycline-induced shRNA knockdown)
[15] = 25 µM, library screen: screen3, EWS-FLI1 expression: high (no doxycycline)
[16] = 25 µM, library screen: screen3, EWS-FLI1 expression: low (doxycycline-induced shRNA knockdown)
[17] = 0.025 µM, library screen: screen2, EWS-FLI1 expression: high (no doxycycline)
[18] = 0.025 µM, library screen: screen2, EWS-FLI1 expression: low (doxycycline-induced shRNA knockdown)
[19] = 0.25 µM, library screen: screen2, EWS-FLI1 expression: high (no doxycycline)
[20] = 0.25 µM, library screen: screen2, EWS-FLI1 expression: low (doxycycline-induced shRNA knockdown)
[21] = 2.5 µM, library screen: screen2, EWS-FLI1 expression: high (no doxycycline)
[22] = 2.5 µM, library screen: screen2, EWS-FLI1 expression: low (doxycycline-induced shRNA knockdown)
[23] = 25 µM, library screen: screen2, EWS-FLI1 expression: high (no doxycycline)
[24] = 25 µM, library screen: screen2, EWS-FLI1 expression: low (doxycycline-induced shRNA knockdown)

Measured: cell viability (log2)

C=C(C)C1Cc2c(cc3oc(CO)cc(=O)c3c2O)O1 (centres undefined)
inactive: [1] 0.0482 | [2] -0.012 | [3] 0.067 | [4] 0.013

CCc1c2c(nc3ccc(OC(=O)N4CCC(N5CCCCC5)CC4)cc13)-c1cc3c(c(=O)n1C2)COC(=O)[C@]3(O)CC
active: [9] -0.241 | [11] -1.31 | [12] -0.173 | [13] -1.95 | [14] -0.414 | [15] -2.57 | [16] -0.647
inactive: [5] 0.00275 | [6] 0.0626 | [7] -0.0633 | [8] 0.00509 | [10] 0.026

CC[C@@]1(O)C(=O)OCc2c1cc1n(c2=O)Cc2cc3c(CN(C)C)c(O)ccc3nc2-1
active: [5] -0.373 | [7] -1.79 | [8] -0.321 | [9] -2.4 | [10] -0.459 | [11] -3.72 | [12] -0.844 | [13] -4.21 | [14] -1.11 | [15] -4.26 | [16] -1.44
inactive: [6] -0.0171

CC[C@@]1(O)C(=O)OCc2c1cc1n(c2=O)Cc2cc3cc(O)ccc3nc2-1
active: [1] -1.78 | [2] -0.267 | [3] -4.23 | [4] -1.06

C=CC(C)(O)CC/C=C(\C)CCC=C(C)C (centres undefined)
inactive: [1] 0.0873 | [2] 0.0984 | [3] 0.22 | [4] 0.113

COc1cc(OC)c(C2NC(=S)NC(C)=C2C(=O)Nc2ccccc2Cl)cc1OC (centres undefined)
inactive: [1] 0.0713 | [2] 0.0952 | [3] 0.0303 | [4] 0.0128

CC(C)C[C@H](NC(=O)OCC1c2ccccc2-c2ccccc21)C(=O)O
inactive: [1] 0.0635 | [2] 0.0579 | [3] 0.116 | [4] -0.00318

CC(C)CCCC(C)C1CCC2C3CCC4CC(=O)CCC4(C)C3CCC12C (centres undefined)
inactive: [1] 0.027 | [2] 0.0292 | [3] 0.169 | [4] 0.017

C/C1=C\CC/C(C)=C/CC(C)(C)/C=C/C1
inactive: [1] 0.0853 | [2] 0.0875 | [3] 0.112 | [4] 0.0862

Cc1ccc(C(C)C)cc2c(C)ccc1-2
inactive: [1] 0.0556 | [2] -0.0467 | [3] 0.0686 | [4] 0.0228

C=C1CCC2C(CC2(C)C)C(=C)CCC1=NO (centres undefined)
inactive: [1] 0.105 | [2] 0.00367 | [3] 0.133 | [4] 0.0769

CC(C)=CCc1c(O)cc(C)oc1=O
inactive: [1] 0.0912 | [2] -0.0147 | [3] 0.109 | [4] -0.0401

O=c1[nH]cc(F)c(=O)[nH]1
inactive: [17] 0.207 | [18] 0.0564 | [5] 0.0782 | [6] 0.0161 | [1] 0.0591 | [2] -0.00519 | [19] 0.172 | [20] 0.0764 | [7] 0.113 | [8] 0.0726 | [9] 0.13 | [10] 0.0535 | [3] 0.0991 | [4] 0.0157 | [21] 0.104 | [22] 0.00707 | [11] 0.139 | [12] 0.018 | [13] 0.0774 | [14] 0.0748 | [24] -0.051 | [15] -0.0664 | [16] -0.00616
active: [23] -0.375

CN1C[C@H](O)[C@@H](O)[C@H](O)[C@H]1CO
inactive: [19] -0.0352 | [20] 0.0677 | [21] 0.0611 | [22] 0.0287

O=C1NC(=O)C(c2ccccc2)(c2ccccc2)N1
inactive: [5] 0.0587 | [6] -0.0104 | [1] 0.0952 | [2] 0.161 | [19] 0.143 | [20] 0.0547 | [7] 0.0798 | [8] 0.0371 | [9] 0.05 | [10] 0.0456 | [3] 0.145 | [4] 0.128 | [21] 0.044 | [22] 0.0796 | [11] 0.0207 | [12] 0.0711 | [13] -0.00351 | [14] 0.0628 | [15] 0.0771 | [16] 0.0956

CCC1(c2ccccc2)C(=O)NCNC1=O
inactive: [5] 0.0813 | [6] 0.0528 | [1] 0.0645 | [2] 0.0903 | [19] 0.00606 | [20] 0.00378 | [7] 0.122 | [8] 0.128 | [9] 0.168 | [10] 0.0786 | [3] 0.179 | [4] 0.204 | [11] 0.146 | [12] 0.0526 | [13] 0.0966 | [14] 0.0601 | [15] 0.121 | [16] 0.121
active: [21] -0.197 | [22] -0.337

CCC1(c2ccccc2)NC(=O)N(C)C1=O (centres undefined)
inactive: [1] 0.0606 | [2] 0.0208 | [3] 0.107 | [4] 0.103

N#Cc1c2c(c(NCCCO)n3c1nc1ccccc13)CCC2
inactive: [1] 0.146 | [2] 0.012 | [3] 0.0888 | [4] -0.0597

COc1cc(O)c2c(=O)cc(C)oc2c1CC=C(C)C
inactive: [1] 0.113 | [2] 0.0803 | [3] 0.117 | [4] 0.16

COc1ccc(C(=O)c2ccc(O)cc2O)c(O)c1
inactive: [1] 0.0224 | [2] 0.0701 | [3] 0.116 | [4] 0.108

COc1ccc(CN2CCN(Cc3cccc([N+](=O)[O-])c3)CC2)cc1OC
inactive: [1] 0.0511 | [2] 0.032 | [3] 0.111 | [4] 0.138

COc1ccc2c(=O)c(-c3cc4c(cc3OC)OCO4)coc2c1
inactive: [1] 0.0588 | [2] -0.078 | [3] 0.0766 | [4] 0.0171

COc1cc2c(cc1OC)-c1cc3ccc(OC)c(OC)c3c[n+]1CC2
inactive: [1] 0.021 | [2] 0.0361 | [3] -0.0191 | [4] 0.0646

COc1ccc2cc3[n+](cc2c1OC)CCc1cc2c(cc1-3)OCO2
active: [21] -0.318 | [23] -1.53 | [24] -0.365
inactive: [17] 0.0792 | [18] 0.0888 | [1] 0.0876 | [2] 0.0916 | [19] 0.139 | [20] 0.0365 | [3] -0.0264 | [4] 0.141 | [22] -0.00212

COC1=CC(=O)C(O)=C/C1=C/C=C/c1ccccc1
inactive: [1] 0.0854 | [2] 0.141 | [3] 0.097 | [4] 0.125

N#CC(=C(N)Sc1ccccc1N)C(C#N)=C(N)Sc1ccccc1N
inactive: 0.025 µM, library screen: screen1, EWS-FLI1 expression: low (doxycycline-induced shRNA knockdown) -0.0593 | [1] 0.259 | [2] 0.136 | [4] 0.171 | 25 µM, library screen: screen1, EWS-FLI1 expression: low (doxycycline-induced shRNA knockdown) 0.0799
0.299: 0.025 µM, library screen: screen1, EWS-FLI1 expression: high (no doxycycline)
active: [3] -0.31 | 25 µM, library screen: screen1, EWS-FLI1 expression: high (no doxycycline) -0.459

N#CC(=C(/N)Sc1ccccc1N)/C(C#N)=C(\N)Sc1ccccc1N
inactive: [19] 0.102 | [20] 0.0572 | [21] -0.0299 | [22] -0.0332

FC(F)(F)c1cc(CO[C@H]2CCCN[C@H]2c2ccccc2)cc(C(F)(F)F)c1
inactive: [19] 0.151 | [20] 0.112 | [21] 0.041 | [22] 0.077

CC(=O)O.CC(=O)O.[Cd]
inactive: [1] 0.129 | [2] -0.0033 | [3] 0.0042 | [4] -0.0745

CC(=O)O[C@@H]1c2c(ccc3ccc(=O)oc23)OC(C)(C)[C@@H]1OC(=O)CC(C)C
inactive: [1] 0.0407 | [2] -0.0116 | [3] 0.121 | [4] 0.0173

CC(=O)OC(CC(=O)[O-])C[N+](C)(C)C (centres undefined)
inactive: [1] 0.00442 | [2] 0.0665 | [3] 0.0316 | [4] -0.00031
